Screening results: PubChem BioAssay, The Scripps Research Institute Molecular Screening Center
Compounds with a hit are over-represented: about 2.9% of the library has one in this group of screens.
PLC-beta3 inh: inhibitors of human phospholipase C beta3; Q01970; Purified PLC-beta3, fluorogenic substrate, fluorescence; inhibition, % at 12.2 µM; 370,000 compounds, 0.18% hits; in the data active = inhibition above about 11%;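 also: 0% = median of compound wells on plate and 100% = full blocker control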
KLK7 zymogen act: activates the human kallikrein-7 zymogen. purified proKLK7, EDANS-DABCYL substrate fluorescence; 100% is mature enzyme control, 0% vehicle. 370,000 compounds, 0.9% hits. P49862. activation, % at 7 µM;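 active = activation above the mean of all tested compounds plus 3 SD, computed per campaign excluding outliers beyond control limits, cut at about 13% in these data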
ADAM17 inh: inhibits human ADAM17; P78536; recombinant ADAM17, EDANS/DABCYL FRET peptide cleavage; inhibition, % at 6.95 µM; 370,000 compounds, 0.83% hits;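 active = inhibition above the mean of compounds lying between control limits plus 3 SD, set per campaign, cut at about 8.5% in these data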;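 also: 0% = DMSO-only wells as the low control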
ADAM10 inh: inhibitors of human ADAM10; O14672; recombinant ADAM10, EDANS/DABCYL FRET peptide cleavage, 3 h; inhibition, % at 7 µM; 370,000 compounds, 0.62% hits; AID 720582;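 active = inhibition above a per-campaign cutoff equal to the mean of compounds falling between control-based bounds plus 3 SD, cut at about 20% in these data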;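 also: 0% = DMSO wells while the 100% control is not disclosed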
PLCg1 inh: blocks human PLC-gamma1 enzyme activity | purified PLC-gamma1, fluorogenic substrate, fluorescence | inhibition, % at 12.2 µM | 370,000 compounds, 0.84% hits | AID 720700; in the data active = inhibition above about 9.5%
Target sequence (P19174 whole entry, looked up): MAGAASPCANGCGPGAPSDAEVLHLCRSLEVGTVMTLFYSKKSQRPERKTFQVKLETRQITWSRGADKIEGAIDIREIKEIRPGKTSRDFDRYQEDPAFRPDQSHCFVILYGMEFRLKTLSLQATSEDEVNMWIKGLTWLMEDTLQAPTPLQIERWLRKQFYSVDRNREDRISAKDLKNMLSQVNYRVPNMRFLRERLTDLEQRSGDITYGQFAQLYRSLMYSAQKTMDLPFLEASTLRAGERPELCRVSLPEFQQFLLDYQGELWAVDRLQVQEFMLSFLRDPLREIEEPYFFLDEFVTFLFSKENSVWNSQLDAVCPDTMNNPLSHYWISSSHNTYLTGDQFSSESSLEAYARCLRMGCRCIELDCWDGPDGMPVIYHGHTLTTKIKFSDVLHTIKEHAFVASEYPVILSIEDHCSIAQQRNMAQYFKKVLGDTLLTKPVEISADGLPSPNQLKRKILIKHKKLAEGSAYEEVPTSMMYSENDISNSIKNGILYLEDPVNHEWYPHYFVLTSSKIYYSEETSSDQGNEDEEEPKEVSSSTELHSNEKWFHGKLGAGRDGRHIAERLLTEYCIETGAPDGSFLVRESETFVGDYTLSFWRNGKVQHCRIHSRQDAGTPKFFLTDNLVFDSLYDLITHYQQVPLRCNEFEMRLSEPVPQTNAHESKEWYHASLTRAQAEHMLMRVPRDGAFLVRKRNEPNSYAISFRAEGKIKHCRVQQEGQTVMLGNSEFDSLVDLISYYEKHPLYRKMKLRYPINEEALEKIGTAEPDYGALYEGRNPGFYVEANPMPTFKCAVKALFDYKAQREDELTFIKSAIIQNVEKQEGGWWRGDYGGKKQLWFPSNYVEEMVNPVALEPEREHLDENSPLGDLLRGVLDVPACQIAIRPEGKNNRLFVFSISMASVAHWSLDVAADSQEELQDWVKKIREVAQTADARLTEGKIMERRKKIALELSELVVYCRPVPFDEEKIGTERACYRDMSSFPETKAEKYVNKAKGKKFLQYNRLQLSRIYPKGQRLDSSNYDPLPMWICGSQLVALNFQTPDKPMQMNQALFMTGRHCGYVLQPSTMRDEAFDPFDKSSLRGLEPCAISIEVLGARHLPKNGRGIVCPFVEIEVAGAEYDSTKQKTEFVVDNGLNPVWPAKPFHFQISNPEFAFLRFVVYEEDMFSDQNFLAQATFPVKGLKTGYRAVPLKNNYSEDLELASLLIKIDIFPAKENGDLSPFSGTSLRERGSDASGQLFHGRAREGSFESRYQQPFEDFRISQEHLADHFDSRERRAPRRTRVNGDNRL
KLK7 act conf: confirmation of human kallikrein-7 zymogen activators | AID 686949 | shares compounds with KLK7 zymogen act | 3,200 compounds, 68% hits | purified proKLK7, EDANS-DABCYL substrate fluorescence; scaled: vehicle 0, mature enzyme 100 | activation, % at 7 µM;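 active = activation, as change over the incubation, above the mean of all tested compounds plus 3 SD, cut at about 13% in these data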
EDANS-DABCYL int: optically interferes with EDANS-DABCYL signal, flagging KLK7 hits. 3,200 compounds, 80% hits. activation, % at 7 µM. EDANS-DABCYL substrate fluorescence interference, no enzyme, 4 h; solvent 0%, active enzyme control 100%. shares compounds with KLK7 zymogen act;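 active = activation above the all-compound mean plus 3 SD, ignoring values outside control-based bounds, cut at about 4.8% in these data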;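 also: value is the 4 h activation minus the activation read at time zero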
K7 EDANS ctr: counter-screen for kallikrein-7 activators: EDANS-DABCYL interference, dose response; 250 compounds, 20% hits; EDANS-DABCYL peptide fluorescence interference, no enzyme; AID 720493; shares compounds with KLK7 zymogen act; EC50, µM;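 active = compounds that raise the fluorescence signal in this interference counterscreen, with EC50 at or below 10 µM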;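 also: intact quenched peptide substrate alone read at 355 nm excitation and 520 nm emission; signal is fluorescence gain from T0 to T4 after four hours at room temperature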
* = called active by the depositor; i = inactive; . = no result given; ! = not active in a repeat.

SMILES | PLC-beta3 inh | KLK7 zymogen act | ADAM17 inh | ADAM10 inh | PLCg1 inh | KLK7 act conf | EDANS-DABCYL int | others
Cc1oc2c(CN3CCCC3)c(O)ccc2c(=O)c1-c1ccc(Br)cc1 | i | 15* | -378 | i | i | 35* | 30* | K7 EDANS ctr=>69
CN(C)C(=O)c1cccc(-c2cnc3c(NC=O)cc(-c4ccccc4N(C)C)cn23)c1 | i | 105* | -37 | -109 | i | 217* | 237*
COc1ccc(-c2cc(C(F)(F)F)nc(SCCC(=O)N3CCN(C)CC3)n2)cc1 | -7 | 0 | 0 | 2 | 2 | . | .
O=C(COC(=O)c1cc(Cl)ccc1O)Nc1ccc2c(c1)OCCO2 | -22 | 19* | -7 | -27 | -13 | 19* | 16*
CN(CCOC(=O)c1cc2ccccc2o1)C1CN(Cc2cn(Cc3cccc(F)c3)nn2)S(=O)(=O)C1 (stereo not given) | -2 | 0 | -6 | -7 | 1 | . | .
CCn1ncc(-c2ccnc3cc(C(=O)O)nn23)c1C | i | 13* | -311 | i | i | 39* | 44*
CC1(C)Cc2ccccc2-c2nc(NCCCO)n(-c3ccccc3)c(=O)c21 | i | 15* | -400 | i | -382 | -53 | -30
CCCc1cc(=O)oc2c(CN3CCOCC3)c(O)ccc12 | i | 75* | i | i | i | 72* | 63*
C[C@@H]1CN([C@H](C)CO)S(=O)(=O)c2ccc(Br)cc2O[C@@H]1CN(C)C(=O)Nc1ccc(C(F)(F)F)cc1 | 1 | 0 | 0 | 5 | 2 | . | .
N#Cc1c(C(F)(F)F)cc(=O)n2c1[nH]c1ccccc12 | i | 52* | i | i | i | 64* | 66*
COc1ccccc1N=c1oc2cc(O)ccc2cc1C(N)=O | i | 39* | i | i | i | 18* | 23*
Nc1cccc2c1C(=O)N(Cc1cccc(Cl)c1)C2=O | i | 27* | -77 | -204 | i | 4 | -17
Cc1cccn2c(=O)c3cc(C(=O)NC4CCCC4)c(=N)n(CC4CCCO4)c3nc12 (stereo not given) | i | 81* | i | i | i | -30 | -34
O=C1c2ccccc2NC(c2ccc(-c3cccs3)o2)N1O (stereo not given) | i | 19* | -389 | i | -423 | 6 | 7.4*
COc1ccc(OC)c(/C=N\NC(=O)c2c(C)nc3cc(C)ccn23)c1 | i | 16* | -481 | i | i | 24* | -10 | K7 EDANS ctr=>70
O=C1C=C(N2CCOCC2)c2cccc3cccc1c23 | -81 | 27* | -12 | -24 | -65 | 0 | 1
CC(COc1ccccc1)CN1CCC(C(O)(c2ccccc2)c2ccccc2)CC1 (stereo not given) | 5 | 1 | 3 | 8 | 5 | . | .
COCCNC(=O)c1cn(C)c2ccc(S(=O)(=O)N3CCCC3)cc2c1=O | -7 | 0 | -5 | 5 | 0 | . | .
COc1ccc([C@@H]2[C@@H]3C(=O)N(C(C)(C)C)C(=O)[C@@H]3[C@]3(Cc4ccccc4)C(=O)N(c4ccccc4)C(=O)N23)cc1 | 0 | 0 | -2 | 5 | -1 | . | .
CCOC(=O)c1cc2c(=O)n3ccccc3nc2n(C(C)C)c1=NC(=O)c1c(-c2ccccc2Cl)noc1C | -59 | -8 | -63 | -229 | -41 | . | .
OCCCc1nc2n(n1)C(c1ccccc1)C=C(c1ccc(F)cc1)N2 (stereo not given) | i | 23* | -113 | -340 | i | 38* | 74*
COc1ccc(C(CNC(=O)c2cccc3cccnc23)N(C)C)cc1 (stereo not given) | -11 | 0 | -5 | -5 | -4 | . | .
CN(C)C=Nc1ccc2nn(-c3ccccc3)nc2c1 | i | 19* | -378 | i | i | 66* | 69*
CN(C)c1ccc(C2C3C(=O)N(c4ccc(C(=O)O)cc4)C(=O)C3ON2c2ccccc2)cc1 (stereo not given) | -162 | 63* | -16 | -33 | -140 | 0 | 1
CC(=O)Nc1nc(COc2ccccc2)cs1 | 7 | 0 | 3 | 8 | 5 | . | .
SMILES | PLC-beta3 inh | KLK7 zymogen act | ADAM17 inh | ADAM10 inh | PLCg1 inh | KLK7 act conf | EDANS-DABCYL int | others
CCC(C(=O)NC(C)(C)C)n1c(-c2ccc3c(c2)OCO3)nc2ccccc21 (stereo not given) | 0 | 0 | -4 | -5 | 0 | . | .
C[C@@H]1C(c2ccc(F)cc2)=NN(c2ccccc2)[C@H]1C(=O)N1CCOC1=O | -42 | 21* | -12 | -46 | -24 | 13* | 24*
CCN(C(=O)c1cccc2c1-c1ccccc1C2=O)c1ccccc1 | -3 | -1 | 4 | -10 | -3 | . | .
O=C(c1cccs1)N1C[C@@H](O)[C@H](n2cc(C3CC3)nn2)C[C@@H]1c1ccccc1 | 5 | 0 | 4 | -3 | 2 | . | .
COc1ccc(CC(=O)N2CCc3cc(OC)c(OC)cc3C2O)cc1OC (stereo not given) | -126 | 14* | -28 | -64 | -84 | 5 | 4.1*
CCCCC(CC)Cn1c(N)c(C#N)c2nc3ccccc3nc21 (stereo not given) | -79 | -4 | -47 | -155 | -79 | . | .
CCCS(=O)(=O)NC(=O)C1(C)CCN(C(=O)c2cccc(OC(F)(F)F)c2)C1 (stereo not given) | 1 | -1 | -3 | 0 | -3 | . | .
C[C@@H]1CCCCO[C@H](CN(C)S(=O)(=O)c2cn(C)cn2)[C@@H](C)CN([C@H](C)CO)C(=O)c2cc(NC(=O)CCCN(C)C)ccc2O1 | 1 | 0 | -7 | -13 | -1 | . | .
CC(OC(=O)c1ccc(S(C)(=O)=O)c([N+](=O)[O-])c1)C(=O)NC1C2CC3CC(C2)CC1C3 (stereo not given) | 1 | 0 | -4 | -19 | 1 | . | .
Cc1c(CC(=O)NCC(=O)N[C@H](Cc2ccccc2)C(=O)O)c(=O)oc2cc(O)ccc12 | i | 72* | i | i | i | 64* | 73*
COc1ccc(C2C(C(=O)Nc3ccc(C)c(C)c3)CCC(=O)N2c2ccc(OC)cc2)cc1 (stereo not given) | -4 | 0 | 0 | 2 | 3 | . | .
O=c1nc(-c2ccccc2)c2ccccc2[nH]1 | -240 | 9 | -54 | -157 | -200 | . | .
Cc1ccc2nc(-c3ccc(CN4CCC5(CC4)CNc4ccccc45)cc3)c(-c3ccccc3)nc2c1 | -17 | 0 | -1 | -19 | -21 | . | .
O=C(Oc1ccc2ccc(=O)oc2c1)C1CCCCC1 | i | 107* | -470 | i | i | 337* | 301*
C=C(C)COc1ccc(-c2nc(N)ncc2-c2ccc(OC)c(OC)c2)c(O)c1 | -34 | -1 | 2 | 5 | -22 | . | .
COC(=O)c1ccc(C(=O)OC)c(NC(=O)/C=C/C(=O)O)c1 | i | 16* | -494 | i | -499 | 1 | 2
COc1cccc(/C=C2\CC3(OC(=O)c4cccc(F)c4)CCCN2C3)c1 (stereo not given) | -6 | 0 | 3 | -4 | -2 | . | .
